Results published in the supplement of paper PMC12350171.
Structures can show the parent of a compound that is named as a salt. Unmarked numbers belong to inactive results.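 Rule for the calls: active = AUC significantly below DMSO controls by Student t-fit with adjusted P under 0.01; inactive = not significantly reduced.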

test system: Haemophilus parainfluenzae; experiment: growth AUC normalised to DMSO control (fraction of control); higher = less growth inhibition, active = hit call of the paper; conditions: 20 µM
In short: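 Pathogens were passaged twice under anaerobic conditions, then inoculated into pre-reduced mGAM plates at a starting OD578 of 0.01, with compound at 20 μM and 1% DMSO, and sealed with breathable membranes. For Haemophilus parainfluenzae, the medium was supplemented with hemin and NAD. OD578 was read every hour for 24 h in three biological replicates. Growth-curve AUC was calculated by the trapezoidal rule up to the exponential-to-stationary transition and normalised to DMSO controls on the same plate.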

| SMILES | growth AUC normalised to DMSO control |
| --- | --- |
| COC(=O)Nc1nc2cc(C(=O)c3cccs3)ccc2[nH]1 [Nocodazole] | 1.03 |
| COC1=C(OC)C(=O)C(CCCCCCCCCCO)=C(C)C1=O [Idebenone] | 1.04 |
| COc1ccc2c(c1)N(C[C@H](C)CN(C)C)c1ccccc1S2 [Methotrimeprazine maleate salt] | 1.04 |
| C[C@]12CC[C@H]3C(=CCc4cc(O)ccc43)[C@@H]1CCC2=O [Equilin] | 1.02 |
| CC(C)(C#N)c1cc(Cn2cncn2)cc(C(C)(C)C#N)c1 [Anastrozole] | 1.1 |
| CC(C)Cn1cnc2c(N)nc3ccccc3c21 [Imiquimod] | 1.08 |
| CC(C)OC(=O)C(C)(C)Oc1ccc(C(=O)c2ccc(Cl)cc2)cc1 [Fenofibrate] | 0.961 |
| CC(C)/N=c1\cc2n(-c3ccc(Cl)cc3)c3ccccc3nc-2cc1Nc1ccc(Cl)cc1 [Clofazimine] | 1 |
| C=CCSCC1Nc2cc(Cl)c(S(N)(=O)=O)cc2S(=O)(=O)N1 (centres undefined) [Althiazide] | 1.07 |
| COC(=O)CCc1ccc(OCC(O)CNC(C)C)cc1 (centres undefined) [Esmolol hydrochloride] | 1.09 |
| CCCOc1cc(N)ccc1C(=O)OCCN(CC)CC [Propoxycaine hydrochloride] | 1.04 |
| CC(=O)OCC(=O)[C@@]12OC3(CCCC3)O[C@@H]1C[C@H]1[C@@H]3CCC4=CC(=O)C=C[C@]4(C)[C@@]3(F)[C@@H](O)C[C@@]12C [Amcinonide] | 1.03 |
| Nc1ccc(S(=O)(=O)Nc2ccccn2)cc1 [Sulfapyridine] | 0.976 |
| CCC[C@@H]1C[C@@H](C(=O)N[C@@H]([C@H]2O[C@H](SC)[C@H](O)[C@@H](O)[C@H]2O)[C@@H](C)O)N(C)C1 [Lincomycin hydrochloride] | 0.828 (active) |
